In PubChem BioAssay (NCI) one finds growth data, which are given here for 40 compounds.

Compounds without any hit were thinned out: in the full panel of roughly 83,000, 20% have a hit.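 Cell lines were cultured in 96-well plates, exposed to a single compound concentration, and assessed for percent growth 48 hours later.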 Values without a mark were called inactive. Calls of active or inactive are those of the source.

The subject of this experiment is SNB-75 CNS. Description: NCI-60 one-dose screen, 48 h (100 = growth as untreated, 0 = no growth, -100 = all killed). The settings on record: 10 µM unless noted. On the procedure:
Growth inhibition of the SNB-75 human tumor cell line is measured as a screen for anti-cancer activity. Cells are grown in 96 well plates and exposed to the test compound for 48 hours. Compounds are tested at a single concentration, which is 10^-5 M for most compounds. The reported endpoint is percent growth (GI% or GIPRCNT), where numbers from 0 - 100% represent growth inhibition, and numbers from -100% - 0 represent cell death. For example, a value of 40 represents 60% growth inhibition. A value of 0 means no net growth occurred over the course of the experiment. A value of -40 indicates 40% of cells at the beginning of the experiment died by the end of the experiment. A value of -100 means all cells are dead at the end of the experiment.
NCI-60 Human Tumor Cell Lines Screen was performed using the standard one-dose NCI protocol, which is described in more detail at https://dtp.cancer.gov/discovery_development/nci-60/default.htm.
Compounds with GIPRCNT values below 10 were considered active. Activity score was based on GIPRCNT using the following formula: […]
Score is 0 for GIPRCNT values of 100 or above, 50 for GIPRCNT values of 0, and 100 for GIPRCNT values of -100.
Take `NC(=O)CN1C(=O)c2ccccc2C1=O`: the growth is 86.4%. For `Nc1cc(N)c(S(=O)(=O)O)cc1N=Nc1cc([N+](=O)[O-])ccc1O` the value was 88.7%; for `O=c1nc(-c2ccccc2)c2cc(-c3ccc(N4CCCC4)nc3)ccc2[nH]1`, 66.1%; for `COc1ccc(-c2nc(C#N)c(NCC(c3ccc(Cl)cc3)N3CCCCC3)o2)cc1` (stereo not given), 91%. As for `Cc1cccc(C)c1NC(=O)CN(CC(C)C)CC(O)COc1ccccc1` (stereo not given), the growth is 86.6%. `COC(=O)c1cncc(C(=O)Nc2ccc(-n3cnc4ccccc43)cc2)c1`: the growth is 117%. For `COC(=O)/C=C/c1cc(OC)c2c(c1)[C@@H](C(=O)OC)[C@H](c1ccc(OC)c(OC)c1)O2` the value was -3.43% (active). Take `O=C1CC(c2ccc(O)c(O)c2)Oc2cc(O)c([C@@H]3O[C@H](CO)[C@@H](O)[C@H](O)[C@H]3O)c(O)c21` (stereo not given in full): the growth was 102%. Consider `C=C1C(=O)O[C@H]2[C@H]1CC/C(COC(=O)NCc1nc3ccccc3[nH]1)=C\CC[C@@]1(C)O[C@@H]21`, for which the growth is 91.9%. With `C#C[C@@]1(O)[C@@H](CO)O[C@@H](n2cc(-c3ccco3)c3c(N)ncnc32)[C@@H]1O`, the growth was 14.6%.

`CCCn1c(N)c(C(N)=O)sc1=S`: the growth is 82.9%. For `COc1ccc(C2N(c3cc(OC)c(OC)c(OC)c3)C(=O)C2(F)F)cc1F` (stereo not given) the value was 64.7%. Regarding `N#CC1C(c2ccc(Cl)cc2)=Nc2c(c(-c3ccccc3)nn2-c2ccccc2)C12C(=O)Nc1ccc(Cl)cc12` (stereo not given), the growth was 45.8%. As to `COc1cccc(C(=O)OCCn2nc3c4c(cccc42)C(=O)c2ccccc2-3)c1O`, the growth is 22.8%. The figure for `C#CCOC(=O)[C@]1(C)CCC[C@]2(C)[C@H]3C[C@H]4C(C(C)C)=C[C@]3(CC[C@H]21)[C@@H]1C(=O)CCC(=O)[C@@H]14` is 90.3%; for `O=C1NN(c2ccccc2)C(c2ccc(Cl)cc2)N2CCC[C@H]12` (stereo not given in full) it is 75.6%; for `Cc1ccc(C2CC(c3ccc(Nc4nc(NCCO)nc(NCCO)n4)cc3)=NN2c2ccc(Cl)cc2)cc1` (stereo not given) it is 28.5%.

For `COc1ccc2[nH]c(=O)c(/C=C/C(=O)c3ccccc3OC)cc2c1`, the growth is -11.5% (active). For `O=c1cc(/C=N\Nc2nc(-c3ccc(Cl)cc3Cl)cs2)c2cc(Cl)ccc2o1`, the growth was 80.6%.

As for `CN(C)CSc1nc2ccccc2s1`, the growth is 75.2%. The figure for `CCCCCCN1C(=O)CN=C1Nc1ccc2cc3ccc(NC4=NCC(=O)N4CCCCCC)cc3nc2c1` is 61.7%; for `O=C(CCCCCCCCC(=O)Nc1cccc(C2=NCCN2)c1)Nc1cccc(C2=NCCN2)c1` it is 110%. Regarding `N#CC1(C#N)C2=C(CCCC2)NC(c2c(F)cccc2Cl)C1(C#N)C#N` (stereo not given), the growth is 51.1%.

Regarding `CCCNc1nc(C)[nH]c(=O)c1S`, the growth is 91.2%. On to `COc1ccc(N(C)c2nc(Cl)nc3ccn(C)c23)cc1`, for which the growth was 56.8%. As for `N#Cc1ccc(Oc2ccc3ccc(=O)oc3c2)cc1`, the growth was 97.2%. For the compound `Oc1ccc(CNNc2ccnc3c(O)cccc23)c2cccnc12`, the growth was 54.9%.

Turning to `COc1cc(C2=N/C(=C\c3cc4ccccc4nc3Oc3ccccc3)C(=O)N2C(=N)N)cc(OC)c1OC`, the growth was 6.51% (active). In the case of `CSc1cccc(NC(=O)Nc2nc3c(C)cccc3s2)c1`, the growth is 76.7%. Consider `C=C1C(=O)O[C@H]2[C@H]1CC/C(COC(=O)n1ccnc1)=C\CC[C@@]1(C)O[C@@H]21`, for which the growth was 92.8%. As to `C=C(C)[C@@H]1CCC=C2CC[C@]3(C)[C@H](CC[C@@H]4[C@@]5(C)CCCNC(C)(C)[C@@H]5CC[C@]43C)[C@H]21`, the growth is 100%. In the case of `CC(C)C1=C[C@@]23CC[C@H]4[C@](C)(COCCC#N)CCC[C@]4(C)[C@H]2C[C@@H]1[C@@H]1[C@H]3[C@@H](OCCC#N)CC[C@@H]1OCCC#N`, the growth was 80.3%.

With `CN1CCN(C(=O)[C@@]2(C)CC[C@]3(C)CC[C@]4(C)C(=CC[C@@H]5[C@@]6(C)CC[C@H](OC(=O)c7cccnc7)C(C)(C)[C@@H]6CC[C@]54C)[C@@H]3C2)CC1`, the growth is 90.4%. For the compound `CC1=C/C(=N\N=C2/C=C(C)CC(C)(C)C2)CC(C)(C)C1`, the growth is 94.9%.

As to `O=C(/C(=C/c1ccc([N+](=O)[O-])cc1)SCc1ccc(Cl)cc1)c1ccc(F)cc1`, the growth was 82.3%. For `CC(=O)c1ccc(NC(=O)CSc2nnc(-c3cc(-c4ccc(Cl)cc4)nc4ccccc34)o2)cc1` the value was 82.7%; for `CCCCOc1nc2ccc(C)cc2cc1/C=C/C(=O)/C=C/c1ccc2c(c1)OCO2`, 97.1%; for `O=c1[nH]nc(-c2ccccc2)c2sc(NC(=S)Nc3ccc(Cl)cc3)nc12`, 84.1%. For `CC(C)CSc1nc(Nc2ccccc2)c(C#N)c(-c2ccc(F)cc2)n1` the value was -16.2% (active); for `Nc1c(C(=O)Nc2cccc3ccccc23)sc2nc3c(cc12)COCC3`, 30.9%.
